This excerpt belongs to a sample that is enriched for hits.
CHX counter – counter-screen hit for Shiga toxin inhibitors, cycloheximide. cell reporter, cycloheximide protein synthesis inhibition counterscreen. max response, %. 300,000 compounds, 12% hits; in the data active = max response mostly above about 13%, no sharp cut-off; inactive = mostly below about 14%; also: read at 38.3 µM for the half of the compounds with a filed dose
SARS PLP yeast – inhibitors of SARS-CoV papain-like protease in yeast | S. cerevisiae expressing SARS-CoV PLpro, growth rescue | Potency, µM (highest dose often 32.9 µM), hits mostly activators | 330,000 compounds, 0.19% hits | AID 485353; calls by dose curve; also: nearly all actives have a fitted effect of over 55% in size
AmpC inh no detg – inhibitors of E. coli AmpC beta-lactamase without detergent. 330,000 compounds, 0.52% hits. Potency, µM (highest dose often 57.1 µM), hits mostly inhibitors. AmpC nitrocefin hydrolysis, absorbance 480 nm, 0.0001% Triton. P00811; also: nearly all actives have a fitted effect of over 20% in size
Target sequence (P00811 whole entry, looked up): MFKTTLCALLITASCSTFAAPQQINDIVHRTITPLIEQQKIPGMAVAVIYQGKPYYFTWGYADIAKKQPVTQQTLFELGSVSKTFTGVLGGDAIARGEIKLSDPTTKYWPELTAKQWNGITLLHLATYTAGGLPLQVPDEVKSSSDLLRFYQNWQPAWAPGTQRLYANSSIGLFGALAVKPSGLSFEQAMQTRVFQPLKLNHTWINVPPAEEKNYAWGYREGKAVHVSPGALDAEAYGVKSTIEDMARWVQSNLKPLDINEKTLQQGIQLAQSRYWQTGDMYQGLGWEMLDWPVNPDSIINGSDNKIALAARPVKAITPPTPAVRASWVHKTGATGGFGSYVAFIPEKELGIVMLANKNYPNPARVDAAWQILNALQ
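AmpC (5.3 nM in the dispensed reagent) in 20 mM phosphate pH 7.0 with 0.01% (detergent screen) or 0.0001% Triton X-100 was preincubated with compounds for 15 min at room temperature. Nitrocefin was then added from an 800 uM solution, and hydrolysis was followed at 480 nm.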
Shiga inhibitor – Shiga toxin inhibition; Vero cells, Shiga toxin protein synthesis inhibition reporter; 290,000 compounds, 9.2% hits; inhibition, % at 38.7 µM; in the data active = inhibition mostly above about 28%, no sharp cut-off; inactive = mostly below about 43%
AmpC inh detg – AmpC beta-lactamase inhibition with detergent present; P00811; AmpC hydrolysis of nitrocefin, absorbance 480 nm, 0.01% Triton; Potency, µM (highest dose often 114 µM), usual class: inhibitors; 370,000 compounds, 0.041% hits; also: nearly all actives have a fitted effect of over 25% in size
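20 mM phosphate pH 7.0 + 0.01% (detergent screen) or 0.0001% Triton X-100; 5.3 nM AmpC reagent; cpd preinc 15 min RT; nitrocefin (800 uM stock) to start; A480 q20 s × 4 min; Activity was normalised to no-enzyme and no-compound control wells.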
AMA1-RON2 inh – inhibitors of Plasmodium falciparum AMA1-RON2 interaction; 360,000 compounds, 0.2% hits; AID 720542; AlphaScreen AMA1-biotinylated RON2 peptide binding; Potency, µM (doses to about 58.2 µM), actives largely listed as inhibitors; also: nearly all actives have a fitted effect of over 45% in size
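AMA1 (3D7) with his tag at 25 nM final met compounds first, then biotinylated RON2 peptide at 25 nM; detection used donor plus acceptor beads, 10 µg/mL apiece, read by AlphaScreen after 30 min at room temperature.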
Hits are given with their value; i = inactive; ? = inconclusive; nt = no result given. Unless noted, calls follow the shape of the dose curve; as a rule, active = well fitted curve in the direction sought with a large enough effect; inconclusive = small, poorly fitted or top-dose-only effect, or another doubt; inactive = no such curve, though single readings can be large; an effect the other way counts as inactive or inconclusive.

SMILES	CHX counter	SARS PLP yeast	AmpC inh no detg	Shiga inhibitor	AmpC inh detg	AMA1-RON2 inh
Cn1ccc2cc(NC(=O)Nc3cccnc3)ccc21	29.6	nt	nt	48.8	nt	?
Cc1cc(N2CCN(c3nc(-c4ccccc4)cs3)CC2)c2ccccc2n1	i	i	i	i	i	i
CC1CCCN(c2ccc3nc4ccccc4c(=O)n3n2)C1 (stereo not given)	i	i	i	i	i	i
Cc1ccc(S(=O)(=O)Nc2ccccc2C(=O)Nc2sccc2C(=O)NN(C)C)cc1	i	i	i	i	i	i
COC(=O)c1ccc(N=NNc2ccc(C(=O)OC)cc2)cc1	122	?	i	127	i	i
CC1CC/C(=N/Nc2ccccc2)C(=O)N1 (stereo not given)	i	i	i	i	i	i
COc1ccc(-c2cn[nH]c2C)cc1	i	i	i	i	?	i
Cc1ccc(O)c(CNc2ccccn2)c1	i	i	i	101	?	i
COC(=O)c1ccc(C(=O)OC)c(NC(=O)c2cccnc2)c1	i	i	i	nt	i	i
Cc1ccc(C(=O)Nc2nnc(CC(=O)N/N=C/c3ccc(O)c(O)c3)s2)cc1	24	i	i	i	i	?
Cc1csc(NC(=O)c2ccc3c(=O)n4c(nc3c2)CCCCC4)n1	27	i	i	63	i	i
Clc1ccc(-c2csc(N3CCCCCC3)n2)cc1	22	i	i	i	i	i
COc1cccc(NC(=O)N2CCCC2C(=O)Nc2ccc3c(c2)OCO3)c1 (stereo not given)	i	i	i	i	i	i
CCOC(=O)C1CCCCN1Cc1cccc(C(F)(F)F)c1 (stereo not given)	i	i	i	i	i	i
O=C(CSc1nnc(-c2ccccc2)o1)N1CCCc2ccccc21	nt	nt	nt	nt	i	nt
Cc1ccc(NC(=S)N2CCC(C(=O)c3ccc(F)cc3)CC2)cc1C	nt	nt	nt	nt	nt	i
CCC(=O)Nc1ccc(Nc2ccccc2)cc1	15.7	i	i	33.6	i	i
CN1CCN(c2nc(-c3ccc(Cl)s3)cs2)CC1	46	i	i	50	i	i
CC(C)(C)c1nnc(N/N=C/c2ccc(Br)cc2)n(N)c1=O	55	i	i	64	i	i
Cc1csc(SCC(=O)Nc2nnc(C)s2)n1	i	i	i	i	i	i
CNc1nc(-c2ccc([N+](=O)[O-])cc2)cs1	32	i	i	53	i	i
O=C(NC12CC3CC(CC(C3)C1)C2)c1ccc(-c2ccc(Br)cc2)o1	68.3	i	i	107.8	i	i
Cc1cc(N2CCCCC2)n2ncc(-c3ccc(Cl)cc3)c2n1	29.0	i	i	i	?	i
CCOc1ccc(N=Nc2ccc(O)c3ncccc23)cc1	i	i	i	i	i	i
O=C(Nc1nc2ccccc2s1)c1cnccn1	32	i	i	53	i	i
SMILES	CHX counter	SARS PLP yeast	AmpC inh no detg	Shiga inhibitor	AmpC inh detg	AMA1-RON2 inh
O=C(Nc1nnc(S(=O)(=O)N2CCOCC2)s1)c1ccc(Cl)cc1	i	i	i	i	?	i
C=CCOC(=O)C1=C(C)NC(=O)NC1c1ccc2c(c1)OCO2 (stereo not given)	i	i	i	i	i	i
O=C(Nc1ccc(Cl)cc1)C1C2CCCCC21 (stereo not given)	48	nt	i	67	i	i
Cc1ccc(SCC(=O)NC2CCCCCC2)cc1	30	i	i	67	i	i
C/C(CC(=O)Nc1ccccn1)=N\NC(=O)c1ccc(C)cc1	18	i	i	i	i	i
O=C(NCC(c1ccco1)N1CCCC1)c1ccc(S(=O)(=O)Nc2ccccc2F)cc1 (stereo not given)	nt	i	i	nt	i	i
Cc1cccn2cc(CCNS(=O)(=O)c3ccc([N+](=O)[O-])cc3)nc12	i	i	i	i	i	i
COc1ccc(CCNC(=O)C2CC(c3ccc(C(F)(F)F)cc3)=NO2)cc1 (stereo not given)	i	i	i	i	i	i
Cn1cc(SCC(=O)N2CCN(c3ccccc3)CC2)c2ccccc21	i	i	i	i	?	i
COC1c2ccccc2C(=O)N1CCc1ccc(Cl)cc1 (stereo not given)	16	i	i	41	i	i
CCC(C)NC(=O)CSc1nc2ccccc2c(=O)n1-c1c(C)n(C)n(-c2ccccc2)c1=O (stereo not given)	i	i	i	i	i	i
N#Cc1cccc(S(=O)(=O)Nc2c(NC3CCCCC3)c3ccccc3oc2=O)c1	i	nt	i	i	i	i
CC(=O)Nc1cccc(NC(=O)Cc2cccs2)c1	i	i	i	i	i	i
COc1cc(/C=C/C(=O)OCc2csc(CC(=O)Nc3ccc(C)cc3)n2)ccc1OCC#N	nt	i	i	nt	i	i

Screening results deposited in PubChem BioAssay by National Center for Advancing Translational Sciences (NCATS).
